One sequence from PMC7862700, “An all-to-all approach to the identification of sequence-specific readers for epigenetic DNA modifications on cytosine” can be followed below.

Common to all, as to test: DAPPL (digital affinity profiling via proximity ligation, sequencing); 10 mM Tris-HCl pH 7.5, 50 mM NaCl, 1 mM DTT, 4% glycerol, room temperature, 30 min; GST-TFs on glutathione beads, 16-mer random dsDNA library, 0.1% formaldehyde crosslink after washing; high values mean tight binding
The target in experiment [1] is T1, FLI1 (Homo sapiens, UniProt Q01543 1-452).
T1 sequence: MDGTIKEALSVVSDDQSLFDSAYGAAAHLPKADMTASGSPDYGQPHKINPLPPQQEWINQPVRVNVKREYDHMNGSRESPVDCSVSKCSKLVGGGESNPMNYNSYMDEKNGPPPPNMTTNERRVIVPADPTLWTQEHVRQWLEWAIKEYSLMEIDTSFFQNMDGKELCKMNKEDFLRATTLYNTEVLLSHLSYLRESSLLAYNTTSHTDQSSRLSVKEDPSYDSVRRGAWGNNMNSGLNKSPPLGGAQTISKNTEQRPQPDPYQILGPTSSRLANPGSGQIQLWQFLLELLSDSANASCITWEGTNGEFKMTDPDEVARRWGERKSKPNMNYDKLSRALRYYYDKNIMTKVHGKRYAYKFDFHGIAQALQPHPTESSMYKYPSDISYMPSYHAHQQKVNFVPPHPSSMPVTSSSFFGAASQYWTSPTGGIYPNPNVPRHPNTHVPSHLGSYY
Particulars: protein: recombinant; tags: N-terminal GST; dsDNA, one strand shown. A digest of the protocol:
(§1)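 Binding signal is each hexamer's read frequency for a factor divided by its frequency in the tag-only sample. The factors were GST-fused human transcription factors from yeast, captured on glutathione beads, DNA-barcoded and pooled with that sample. Pools were incubated with 200 nmole of a random double-stranded 16-mer DNA library in Tris/NaCl/DTT/glycerol buffer at room temperature for 30 min, then washed, crosslinked with 0.1% formaldehyde, proximity-ligated with BsaI/T4 ligase (1 h, 37 °C), PCR-amplified and sequenced on an Illumina NextSeq500.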

Experiment [2] concerns the target T2, ELK1 (Homo sapiens, UniProt P19419 1-428).
T2 sequence: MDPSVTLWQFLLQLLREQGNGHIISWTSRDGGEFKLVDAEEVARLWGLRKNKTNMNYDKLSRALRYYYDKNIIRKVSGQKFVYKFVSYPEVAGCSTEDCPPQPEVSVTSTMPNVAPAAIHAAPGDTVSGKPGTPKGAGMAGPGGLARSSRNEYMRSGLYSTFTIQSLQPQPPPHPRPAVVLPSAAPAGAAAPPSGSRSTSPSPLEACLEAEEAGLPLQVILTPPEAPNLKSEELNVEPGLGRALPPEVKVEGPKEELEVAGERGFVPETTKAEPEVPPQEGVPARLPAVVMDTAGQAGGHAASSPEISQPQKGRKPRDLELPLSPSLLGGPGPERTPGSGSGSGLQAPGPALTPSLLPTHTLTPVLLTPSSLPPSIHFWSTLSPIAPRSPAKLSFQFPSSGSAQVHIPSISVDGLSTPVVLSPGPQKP
The following applies: protein: recombinant; tags: N-terminal GST; dsDNA, one strand shown. The procedure, abridged: as §1

Experiment [3] concerns the target T3, GABPA (Homo sapiens, UniProt Q06546 1-454).
T3 sequence: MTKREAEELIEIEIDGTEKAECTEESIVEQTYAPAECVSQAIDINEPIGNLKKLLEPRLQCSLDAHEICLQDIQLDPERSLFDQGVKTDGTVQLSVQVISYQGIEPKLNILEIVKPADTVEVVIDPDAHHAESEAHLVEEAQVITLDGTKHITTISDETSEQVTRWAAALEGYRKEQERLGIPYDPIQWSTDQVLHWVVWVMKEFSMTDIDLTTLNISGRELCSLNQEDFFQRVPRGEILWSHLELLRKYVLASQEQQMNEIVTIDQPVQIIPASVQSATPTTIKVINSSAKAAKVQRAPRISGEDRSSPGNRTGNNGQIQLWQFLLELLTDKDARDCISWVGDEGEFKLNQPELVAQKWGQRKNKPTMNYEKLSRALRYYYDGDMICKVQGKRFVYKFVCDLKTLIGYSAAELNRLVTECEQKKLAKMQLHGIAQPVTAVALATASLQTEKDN
Particulars: protein: recombinant; tags: N-terminal GST; dsDNA, one strand shown. The procedure, abridged: as §1

Experiment [4] concerns the target T4, ERG (Homo sapiens, UniProt P11308 1-479).
T4 sequence: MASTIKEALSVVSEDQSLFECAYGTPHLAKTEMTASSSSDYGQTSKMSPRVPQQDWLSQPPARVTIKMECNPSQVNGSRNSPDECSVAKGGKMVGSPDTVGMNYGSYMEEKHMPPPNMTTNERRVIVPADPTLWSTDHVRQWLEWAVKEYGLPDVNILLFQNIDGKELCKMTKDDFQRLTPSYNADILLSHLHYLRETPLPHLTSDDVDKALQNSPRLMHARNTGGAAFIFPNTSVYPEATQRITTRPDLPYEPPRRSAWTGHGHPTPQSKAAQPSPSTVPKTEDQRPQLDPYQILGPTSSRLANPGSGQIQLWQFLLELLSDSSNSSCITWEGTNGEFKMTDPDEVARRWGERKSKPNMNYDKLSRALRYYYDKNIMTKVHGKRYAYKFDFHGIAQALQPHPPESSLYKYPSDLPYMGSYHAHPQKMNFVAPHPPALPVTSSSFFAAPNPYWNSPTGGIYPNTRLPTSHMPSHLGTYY
The following applies: protein: recombinant; tags: N-terminal GST; dsDNA, one strand shown. A digest of the protocol: as §1

Experiment [5] has as its target ELF1 (Homo sapiens, UniProt P32519 1-619). Particulars: protein: recombinant; tags: N-terminal GST; dsDNA, one strand shown. The procedure, abridged:
as §1

Experiment [6] addresses T5, EHF (Homo sapiens, UniProt Q9NZC4 1-300).
T5 sequence: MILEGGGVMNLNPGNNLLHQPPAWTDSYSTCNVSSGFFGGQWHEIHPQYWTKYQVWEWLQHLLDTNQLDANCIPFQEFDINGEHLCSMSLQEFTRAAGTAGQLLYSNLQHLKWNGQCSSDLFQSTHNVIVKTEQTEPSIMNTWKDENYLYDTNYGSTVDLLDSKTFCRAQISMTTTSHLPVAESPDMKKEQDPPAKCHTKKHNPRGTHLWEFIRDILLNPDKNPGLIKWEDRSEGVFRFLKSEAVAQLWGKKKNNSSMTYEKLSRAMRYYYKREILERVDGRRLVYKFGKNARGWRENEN
Particulars: protein: recombinant; tags: N-terminal GST; dsDNA, one strand shown. The procedure, abridged: as §1

Experiment [7] has as its target SPI1 (Homo sapiens, UniProt P17947 1-270). Particulars: protein: recombinant; tags: N-terminal GST; dsDNA, one strand shown. A digest of the protocol:
as §1

Experiment [8] has as its target SPIB (Homo sapiens, UniProt Q01892 1-262). The following applies: protein: recombinant; tags: N-terminal GST; dsDNA, one strand shown. A digest of the protocol:
as §1

The target of experiment [9] is T6, ELK3 (Homo sapiens, UniProt P41970 1-407).
T6 sequence: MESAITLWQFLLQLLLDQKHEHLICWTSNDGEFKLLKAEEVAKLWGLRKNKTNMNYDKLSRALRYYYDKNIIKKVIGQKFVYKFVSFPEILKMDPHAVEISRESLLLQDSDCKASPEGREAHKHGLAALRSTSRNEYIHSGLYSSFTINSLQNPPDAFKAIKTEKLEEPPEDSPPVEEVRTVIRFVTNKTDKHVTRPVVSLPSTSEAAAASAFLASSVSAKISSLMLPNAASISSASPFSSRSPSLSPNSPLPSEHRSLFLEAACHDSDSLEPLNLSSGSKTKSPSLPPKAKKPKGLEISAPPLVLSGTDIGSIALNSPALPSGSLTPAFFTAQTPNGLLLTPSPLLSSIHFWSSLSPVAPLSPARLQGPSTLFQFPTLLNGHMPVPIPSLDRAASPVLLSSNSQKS
Particulars: protein: recombinant; tags: N-terminal GST; dsDNA, one strand shown. The procedure, abridged: as §1

For experiment [10], the target named is T7, FEV (Homo sapiens, UniProt Q99581 1-238).
T7 sequence: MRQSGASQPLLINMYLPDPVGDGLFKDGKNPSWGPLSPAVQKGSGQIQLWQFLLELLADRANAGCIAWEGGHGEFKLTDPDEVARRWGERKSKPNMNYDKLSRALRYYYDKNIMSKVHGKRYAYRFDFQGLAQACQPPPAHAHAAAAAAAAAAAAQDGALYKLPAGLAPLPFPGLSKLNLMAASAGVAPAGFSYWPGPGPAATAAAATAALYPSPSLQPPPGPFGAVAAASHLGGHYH
Particulars: protein: recombinant; tags: N-terminal GST; dsDNA, one strand shown. The procedure, abridged: as §1

The target in experiment [11] is ETV5 (Homo sapiens, UniProt P41161 1-510). The following applies: protein: recombinant; tags: N-terminal GST; dsDNA, one strand shown. A digest of the protocol:
as §1

Experiment [12] concerns the target HSF1 (Homo sapiens, UniProt Q00613 1-529). The following applies: protein: recombinant; tags: N-terminal GST; chain copies: 3; dsDNA, one strand shown. A digest of the protocol:
as §1

The target of experiment [13] is T8, SPIC (Homo sapiens, UniProt Q8N5J4 1-248).
T8 sequence: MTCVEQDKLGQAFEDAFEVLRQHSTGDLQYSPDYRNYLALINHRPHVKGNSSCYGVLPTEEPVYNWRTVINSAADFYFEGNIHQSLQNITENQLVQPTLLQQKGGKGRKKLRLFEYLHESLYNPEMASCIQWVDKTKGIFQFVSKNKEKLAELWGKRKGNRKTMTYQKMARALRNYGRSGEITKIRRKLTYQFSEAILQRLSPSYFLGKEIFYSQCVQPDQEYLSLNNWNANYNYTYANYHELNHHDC
Particulars: protein: recombinant; tags: N-terminal GST; dsDNA, one strand shown. A digest of the protocol: as §1

The target in experiment [14] is ELF4 (Homo sapiens, UniProt Q99607 1-663). The following applies: protein: recombinant; tags: N-terminal GST; dsDNA, one strand shown. A digest of the protocol: as §1
Experiment [15] has as its target T9, ELK4 (Homo sapiens, UniProt P28324-2 1-405).
T9 sequence: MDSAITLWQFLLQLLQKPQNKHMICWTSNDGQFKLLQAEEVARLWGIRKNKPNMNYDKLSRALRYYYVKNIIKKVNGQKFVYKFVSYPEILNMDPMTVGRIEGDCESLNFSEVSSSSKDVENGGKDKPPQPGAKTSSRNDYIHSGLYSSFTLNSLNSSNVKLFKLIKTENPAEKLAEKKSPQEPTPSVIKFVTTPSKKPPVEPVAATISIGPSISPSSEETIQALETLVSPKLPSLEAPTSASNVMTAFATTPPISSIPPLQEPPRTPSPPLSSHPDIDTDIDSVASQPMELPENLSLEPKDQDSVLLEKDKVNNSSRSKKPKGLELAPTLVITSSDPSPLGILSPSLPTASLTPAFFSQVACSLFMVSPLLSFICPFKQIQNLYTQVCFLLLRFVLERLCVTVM
The following applies: protein: recombinant; tags: N-terminal GST; dsDNA, one strand shown. A digest of the protocol: as §1

Experiment [16] has as its target T10, ETV2 (Homo sapiens, UniProt O00321 1-342).
T10 sequence: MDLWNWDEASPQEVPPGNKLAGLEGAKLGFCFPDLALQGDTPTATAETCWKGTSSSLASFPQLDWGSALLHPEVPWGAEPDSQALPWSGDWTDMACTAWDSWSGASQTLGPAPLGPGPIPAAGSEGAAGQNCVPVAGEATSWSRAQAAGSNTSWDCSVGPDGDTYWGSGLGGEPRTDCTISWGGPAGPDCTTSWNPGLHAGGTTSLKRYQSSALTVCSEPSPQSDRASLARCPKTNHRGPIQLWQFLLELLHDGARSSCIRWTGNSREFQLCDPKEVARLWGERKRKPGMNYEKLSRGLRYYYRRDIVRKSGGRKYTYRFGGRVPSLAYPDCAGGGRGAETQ
Particulars: protein: recombinant; tags: N-terminal GST; dsDNA, one strand shown. The procedure, abridged: as §1

Experiment [17] deals with T11, ELF3 (Homo sapiens, UniProt P78545 1-371).
T11 sequence: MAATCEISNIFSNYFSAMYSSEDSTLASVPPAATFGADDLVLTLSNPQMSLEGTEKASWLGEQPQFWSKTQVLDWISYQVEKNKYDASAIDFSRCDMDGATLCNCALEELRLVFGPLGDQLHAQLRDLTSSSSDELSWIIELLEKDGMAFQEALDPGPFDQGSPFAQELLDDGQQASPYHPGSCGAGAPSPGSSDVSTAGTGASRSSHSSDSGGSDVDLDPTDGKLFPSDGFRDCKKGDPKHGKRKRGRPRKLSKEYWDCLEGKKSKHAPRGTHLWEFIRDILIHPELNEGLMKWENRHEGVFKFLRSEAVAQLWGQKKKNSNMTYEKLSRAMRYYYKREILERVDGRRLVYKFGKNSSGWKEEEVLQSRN
Particulars: protein: recombinant; tags: N-terminal GST; dsDNA, one strand shown. The procedure, abridged: as §1

Chain of SPIB (Q01892 whole entry): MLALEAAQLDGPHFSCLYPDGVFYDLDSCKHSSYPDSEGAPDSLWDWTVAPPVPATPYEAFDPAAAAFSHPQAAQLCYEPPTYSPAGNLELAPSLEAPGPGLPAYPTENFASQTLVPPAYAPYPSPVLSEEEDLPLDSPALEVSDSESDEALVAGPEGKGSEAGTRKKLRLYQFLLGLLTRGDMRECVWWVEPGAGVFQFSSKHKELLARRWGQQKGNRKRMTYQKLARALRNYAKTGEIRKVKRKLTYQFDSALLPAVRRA
Chain of ETV5 (P41161 whole entry): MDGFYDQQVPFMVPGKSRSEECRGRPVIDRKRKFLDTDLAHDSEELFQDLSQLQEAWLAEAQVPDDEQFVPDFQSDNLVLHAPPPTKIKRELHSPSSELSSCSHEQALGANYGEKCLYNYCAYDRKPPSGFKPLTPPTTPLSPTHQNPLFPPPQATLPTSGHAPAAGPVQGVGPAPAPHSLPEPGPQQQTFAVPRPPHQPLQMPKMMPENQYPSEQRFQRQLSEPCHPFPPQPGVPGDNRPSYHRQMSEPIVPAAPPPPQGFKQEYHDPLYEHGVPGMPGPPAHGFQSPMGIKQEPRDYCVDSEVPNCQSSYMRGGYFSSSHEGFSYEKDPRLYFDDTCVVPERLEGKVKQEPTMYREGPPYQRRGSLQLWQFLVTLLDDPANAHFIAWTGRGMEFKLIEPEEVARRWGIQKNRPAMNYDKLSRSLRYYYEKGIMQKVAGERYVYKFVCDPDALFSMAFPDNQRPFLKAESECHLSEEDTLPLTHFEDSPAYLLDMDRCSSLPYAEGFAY
Chain of ELF4 (Q99607 whole entry): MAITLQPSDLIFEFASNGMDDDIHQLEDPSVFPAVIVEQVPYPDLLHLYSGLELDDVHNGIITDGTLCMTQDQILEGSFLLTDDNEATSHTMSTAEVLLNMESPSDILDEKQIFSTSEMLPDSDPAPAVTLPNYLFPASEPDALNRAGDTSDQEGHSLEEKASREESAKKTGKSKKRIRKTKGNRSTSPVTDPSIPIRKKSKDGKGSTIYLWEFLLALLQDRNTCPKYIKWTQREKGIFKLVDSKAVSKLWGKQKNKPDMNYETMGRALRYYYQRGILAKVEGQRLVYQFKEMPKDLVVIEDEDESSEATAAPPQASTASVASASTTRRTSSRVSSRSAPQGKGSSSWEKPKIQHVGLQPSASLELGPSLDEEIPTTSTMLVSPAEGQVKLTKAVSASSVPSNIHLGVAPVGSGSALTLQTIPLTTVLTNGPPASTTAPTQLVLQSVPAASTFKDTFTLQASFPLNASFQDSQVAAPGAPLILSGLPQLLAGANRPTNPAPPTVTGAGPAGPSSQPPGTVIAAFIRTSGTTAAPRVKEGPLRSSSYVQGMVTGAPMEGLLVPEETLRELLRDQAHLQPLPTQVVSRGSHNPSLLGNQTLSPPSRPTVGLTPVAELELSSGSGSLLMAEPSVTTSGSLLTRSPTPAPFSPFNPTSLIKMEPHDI
Chain of HSF1 (Q00613 whole entry): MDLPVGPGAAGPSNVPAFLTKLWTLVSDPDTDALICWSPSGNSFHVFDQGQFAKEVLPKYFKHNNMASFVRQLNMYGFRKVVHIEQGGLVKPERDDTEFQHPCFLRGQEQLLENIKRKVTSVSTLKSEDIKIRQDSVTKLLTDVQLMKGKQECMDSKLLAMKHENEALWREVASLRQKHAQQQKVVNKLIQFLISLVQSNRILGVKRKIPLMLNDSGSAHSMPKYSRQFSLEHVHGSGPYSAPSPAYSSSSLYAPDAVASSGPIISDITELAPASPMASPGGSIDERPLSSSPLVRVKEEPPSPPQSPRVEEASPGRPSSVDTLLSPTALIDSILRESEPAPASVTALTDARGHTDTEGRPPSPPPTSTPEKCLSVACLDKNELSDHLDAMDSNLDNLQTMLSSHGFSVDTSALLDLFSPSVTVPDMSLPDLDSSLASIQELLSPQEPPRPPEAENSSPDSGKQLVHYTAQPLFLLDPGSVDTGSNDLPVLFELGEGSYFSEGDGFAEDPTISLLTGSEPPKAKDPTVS
Chain of ELF1 (P32519 whole entry): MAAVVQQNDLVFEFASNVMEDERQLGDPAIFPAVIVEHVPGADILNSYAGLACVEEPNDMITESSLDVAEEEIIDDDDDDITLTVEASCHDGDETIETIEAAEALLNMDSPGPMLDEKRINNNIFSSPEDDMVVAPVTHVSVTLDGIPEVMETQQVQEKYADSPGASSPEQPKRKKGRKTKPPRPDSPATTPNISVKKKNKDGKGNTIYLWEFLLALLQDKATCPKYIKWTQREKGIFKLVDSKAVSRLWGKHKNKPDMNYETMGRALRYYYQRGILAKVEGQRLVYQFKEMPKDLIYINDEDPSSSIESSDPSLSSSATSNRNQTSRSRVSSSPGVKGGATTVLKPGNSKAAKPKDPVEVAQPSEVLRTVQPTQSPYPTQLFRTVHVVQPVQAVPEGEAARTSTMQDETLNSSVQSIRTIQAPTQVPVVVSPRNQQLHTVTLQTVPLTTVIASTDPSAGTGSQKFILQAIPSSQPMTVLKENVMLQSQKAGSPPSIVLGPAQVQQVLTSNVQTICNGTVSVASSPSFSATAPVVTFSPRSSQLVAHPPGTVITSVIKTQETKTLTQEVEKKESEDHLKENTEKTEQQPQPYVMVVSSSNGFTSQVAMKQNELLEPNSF

With CTGGGT, the binding signal in [1] is 1.21 fold enrichment (6-mer frequency, TF over GST control); in experiment [2], 1.1 fold enrichment (6-mer frequency, TF over GST control); in [3], 1.18 fold enrichment (6-mer frequency, TF over GST control); in experiment [4] it was 1.12 fold enrichment (6-mer frequency, TF over GST control); in [5] it was 1.17 fold enrichment (6-mer frequency, TF over GST control); in experiment [6], 1.12 fold enrichment (6-mer frequency, TF over GST control). For the same sequence, the binding signal in experiment [7] is 1.13 fold enrichment (6-mer frequency, TF over GST control); in experiment [8], 1.09 fold enrichment (6-mer frequency, TF over GST control); in experiment [9], 1.1 fold enrichment (6-mer frequency, TF over GST control); in experiment [10], 1.06 fold enrichment (6-mer frequency, TF over GST control); in experiment [11], 1.05 fold enrichment (6-mer frequency, TF over GST control); in experiment [12] it was 1.04 fold enrichment (6-mer frequency, TF over GST control). Besides, the binding signal in experiment [13] was 1.17 fold enrichment (6-mer frequency, TF over GST control); in experiment [14], 1.13 fold enrichment (6-mer frequency, TF over GST control); in experiment [15] it was 1.2 fold enrichment (6-mer frequency, TF over GST control); in experiment [16] it was 1.22 fold enrichment (6-mer frequency, TF over GST control); in experiment [17], 1.12 fold enrichment (6-mer frequency, TF over GST control).
